High-throughput results (PubChem)
The list is not random: actives were taken first. Their share in the collection is about 7.4%.
TSHR ag – TSH receptor (human) agonism; HEK293-CNG-TSHR cells (CNG channel as cAMP sensor), membrane potential dye, cAMP; Potency, µM (doses to about 57.1 µM), for inactives: at the top dose activation, actives largely listed as activators; 73,000 compounds, 0.48% hits; AID 926; active = well fitted activation curve with a large enough effect in the main read-out, with a control signal flat, not every such curve was filed as active; inconclusive = small, poorly fitted or top-dose-only effect, or a change in a side signal; inactive = no such curve, though single readings can be large or run the other way; % of control where 0% means no effect;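 note: the control signal comes from parental cells without the receptor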
Target sequence (P16473 whole entry, looked up): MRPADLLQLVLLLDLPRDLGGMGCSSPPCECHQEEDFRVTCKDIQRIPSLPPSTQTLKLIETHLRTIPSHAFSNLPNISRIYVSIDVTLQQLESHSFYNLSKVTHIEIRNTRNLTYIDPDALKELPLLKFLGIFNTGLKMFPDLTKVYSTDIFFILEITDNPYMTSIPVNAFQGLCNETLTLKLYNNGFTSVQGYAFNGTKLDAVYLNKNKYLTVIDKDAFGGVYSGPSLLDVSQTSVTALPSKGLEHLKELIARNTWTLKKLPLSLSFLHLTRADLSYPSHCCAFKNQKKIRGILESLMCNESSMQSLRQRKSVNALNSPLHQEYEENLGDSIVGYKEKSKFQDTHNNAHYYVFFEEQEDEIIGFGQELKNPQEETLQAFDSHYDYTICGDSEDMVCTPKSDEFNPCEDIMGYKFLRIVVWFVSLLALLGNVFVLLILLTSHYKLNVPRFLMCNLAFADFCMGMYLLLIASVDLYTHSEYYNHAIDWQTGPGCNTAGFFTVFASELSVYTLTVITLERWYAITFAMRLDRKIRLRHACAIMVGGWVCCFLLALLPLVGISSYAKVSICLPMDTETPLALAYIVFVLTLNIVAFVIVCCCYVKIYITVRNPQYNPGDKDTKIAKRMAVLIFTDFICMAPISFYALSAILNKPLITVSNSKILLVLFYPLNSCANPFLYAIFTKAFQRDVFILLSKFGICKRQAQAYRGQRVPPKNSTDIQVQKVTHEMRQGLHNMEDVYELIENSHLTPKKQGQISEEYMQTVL
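HEK 293 cells stably expressing TSHR and a cAMP-gated CNG channel; parental CNG-only cells as counterscreen. Cells preloaded 60 min with membrane potential dye plus 100 uM RO 20-1724, then compound 30 min; fluorescence read at 590 nm.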
Tau filament bind – binders of human tau filaments | P10636 | recombinant tau filaments, thioflavin S fluorescence, 15 h; filaments grown with octadecylsulfate alongside compound | Potency, µM (titrated, usually from 57.1 µM), inactives show at the top dose activity change, negative = inhibition | 71,000 compounds, 2% hits | AID 596;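 note: % is set by controls: 0 for no effect and ±100 for the full control effect; actives lower thioflavin S fluorescence by blocking filaments or displacing dye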
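Recombinant tau protein (human, 1 uM final) plus 30 uM ODS in HEPES pH 7.4 with NaCl, DTT and thioflavine S. Compound present from the start; fluorescence at 510 nm after 15 h, 37 C.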
ERK AVP block – inhibitors of vasopressin-stimulated ERK signaling pathway; AID 995; 72,000 compounds, 0.99% hits; HEK293-V1b, vasopressin-stimulated pERK AlphaScreen; Potency, µM (highest dose often 57.5 µM), without a hit: top-dose activity, negative = inhibition, hits mostly inhibitors; note: % is set by controls: 0 for no effect and ±100 for the full control effect; nearly all actives have a fitted effect of over 55% in size
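Phosphorylated ERK1/2 detected via AlphaScreen bead proximity in lysates of V1b-expressing HEK293 cells given 25 nM vasopressin for 5 min after 30 min compound exposure (37 °C). AC50 from Hill equation; basal DMSO 0%, vasopressin 100%.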
CRE Fsk mod – CRE-bla signaling modulation under forskolin stimulation | CHO CRE-bla reporter (cAMP response element driving beta-lactamase), forskolin EC10, beta-lactamase ratio | Potency, µM (titrated, usually from 38.2 µM), for the others: at the highest dose activity change, negative = inhibition, actives largely listed as activators | 71,000 compounds, 2.5% hits | AID 662; active = well fitted activation curve with a large enough effect in the signal ratio, with a control signal flat, not every such curve was filed as active; inconclusive = small, poorly fitted or top-dose-only effect, or effect the other way, or a change in a side signal; the % refers to the signal ratio; note: % of control where 0% means no effect
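Cells were plated overnight at 37 °C, exposed to compound titrations plus EC10 NKH 477 for 3 h, then given CCF4 dye for 2 h at room temperature. Blue/green (460/530 nm) ratio was converted to %Activity and AC50 values calculated.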
HEK293 cAMP ctrl – counter-screen for TSHR agonists: cAMP increase in parental HEK293. AID 938. 73,000 compounds, 2.5% hits. Potency, µM (top dose mostly 57.1 µM), inactives show at the highest dose activation, hits mostly activators. parental HEK293 CNG cAMP sensor, membrane potential fluorescence; note: % of control where 0% means no effect; nearly all actives have a fitted effect of over 55% in size
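Parental HEK 293 cells stably expressing a cAMP-gated CNG channel were loaded with membrane potential dye containing 100 uM RO 20-1724 for 60 min. Compound added for 30 min; depolarization read as fluorescence intensity at 590 nm.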
Starred values were filed as active, the others as inactive; i = inactive; ? = inconclusive; . = not tested or not shown; [ ] = remark or other dose. Unless noted, calls come from the whole dose curve; as a rule, active = well fitted curve in the direction sought with a large enough effect; inconclusive = small, poorly fitted or top-dose-only effect, or another doubt; inactive = no such curve, though single readings can be large; an effect the other way counts as inactive or inconclusive. Potency is the fitted concentration of half-maximal effect.

SMILES | TSHR ag | Tau filament bind | ERK AVP block | CRE Fsk mod | HEK293 cAMP ctrl
CN(C)c1ccc(C=Nc2ccc(N(C)C)cc2)cc1 | 3.4% | . | . | . | -8.9%
O=C(CN1C(=O)COc2ccccc21)N(Cc1cccnc1)Cc1ccccc1F | ? | -4.6% | -15.6% | -3.0% | 10µM*
CCOC(=O)N1CCN(C(=O)C(C)(C)Oc2ccc(Cl)cc2)CC1 | 20.8% | -0.3% | -2.8% | 0.9% | 21.5%
CSc1nnc2c(n1)OC(c1ccc(C(=O)O)cc1)N(C(C)=O)c1ccccc1-2 (configuration not stated) | -12.0% | 6.1% | -2.1% | -4.6% | -0.1%
Nc1nc(SCc2ccc([N+](=O)[O-])cc2)c2ncn([C@@H]3O[C@@H](CO)[C@@H](O)[C@H]3O)c2n1 | 1.8% | 4.6% | 8.6% | -3.5% | -18.1%
CCOC(=O)Cc1csc(NC(=O)c2c(-c3ccccc3)noc2C)n1 | -6.1%[11.4 µM] | 4.8%[11.4 µM] | -3.0% | ? | -5.0%[11.4 µM]
Cc1noc(C)c1-c1nccc(NCc2ccccc2)n1 | ? | -12.3% | -8.4% | ? | ?
COc1ccccc1CNc1ncncc1-c1ccccc1OC | ? | -4.0% | -11.3% | 15.2% | 10µM*
CC(C)(C)C(=O)Nc1ccc(-c2cn3ccsc3n2)cc1 | ? | -5.7% | 15.3% | 13.5% | ?
COc1ccccc1CNc1ncnc2c1nnn2Cc1ccccc1 | ? | 41.4% | -9.8% | 11.8% | 12.6µM*
CCc1nc(NCc2ccco2)c2oc3ccccc3c2n1 | . | 7.8% | -18.4% | 3.98µM* | 29.6%
O=C(CCN1C(=O)COc2ccccc21)NCc1cccnc1 | -3.3% | 1.5% | -2.8% | 2.8% | -0.1%
COc1ncc2nc(-c3cc(F)cc(F)c3)c(=O)n(Cc3cccs3)c2n1 | -0.2% | -28.2% | -22.8% | 5.01µM* | 7.2%
COc1cccc(-c2n[nH]c(=S)n2Cc2ccco2)c1OC | 8.6% | 0.7% | -9.1% | 0.0% | -0.9%
COc1cccc(-c2ccc3ncnc(NC4CC4)c3c2)c1 | . | 1.4% | ? | ? | 24.5%
CCOC(=O)C1=C(C)NC(=O)NC1c1ccc(F)cc1 (configuration not stated) | 6.1% | 0.9% | -6.1% | 3.9% | 9.4%
CN1CCN(c2ncc3nc(CCc4ccccc4)c(=O)n(C4CC4)c3n2)CC1 | -3.7% | i | -24.1% | ? | -3.5%
COc1ccc(CNc2ccnc(-c3ccc(C(=O)N(C)C)cc3)n2)c(OC)c1 | ? | 5.0% | 4.3% | ? | 0.794µM*
CCc1nc(SCC(=O)NCc2ccco2)c2c3c(sc2n1)CCCC3 | ? | 6.7% | 1.1% | ? | 5.01µM*
COc1ccc(NC(=O)c2oc3ccccc3c2NC(=O)C(C)(C)C)cc1 | ? | 12.6µM* | 36.6% | 6.2% | ?
Cc1ccc(S(=O)(=O)N(CC(=O)O)Cc2cccc(C)c2)cc1 | ? | . | . | . | 6.3%
CCOC(=O)c1ccc(N2C(=O)c3n[nH]c(C)c3C2c2ccccc2)cc1 (configuration not stated) | ? | 140.2% | ? | ? | 31.6µM*
Cc1cc(NC(=O)CC2CCCC2)n(-c2nc3ccccc3[nH]2)n1 | ? | 15.6% | -11.3% | ? | 25.1µM*
COc1ccc(CNc2ncncc2-c2cccnc2)c(OC)c1 | 10.1% | -4.6% | 6.8% | ? | 5.2%
COCCn1c(N)c(C(=O)OCc2ccccc2)c2nc3ccccc3nc21 | 10.0% | 2.1% | 12.4% | 10µM* | 22.9%
SMILES | TSHR ag | Tau filament bind | ERK AVP block | CRE Fsk mod | HEK293 cAMP ctrl
NC(=O)SCC(=O)Nc1ccc2ncccc2c1 | ? | 4.1%[11.4 µM] | 14.0%[11.5 µM] | ? | -36.4%[11.4 µM]
CC(C)CO/N=C1/C[C@@H](O)[C@@H](O)[C@@H]2[C@@H]3C(=O)N(Cc4ccccc4)C(=O)[C@H]3CC[C@@H]12 | -3.5%[11.4 µM] | . | 18.7%[11.5 µM] | . | -3.8%[11.4 µM]
CCCCSc1nc2c(c(=O)[nH]c(=O)n2C)n1CCc1ccccc1 | ? | 99.5% | . | 10µM* | ?
CCCn1c(C)nc2c(N(CCN(CC)CC)CCN(CC)CC)nc(C)nc21 | ? | 90.7% | 0.2% | -6.0% | ?
Cc1ccsc1-c1nc(CSCC(=O)NCc2ccc3c(c2)OCO3)c(C)o1 | 20µM* | 24.0% | ? | 20.4% | 19.6%
O=C(NC1CCCCCC1)C1c2ccccc2C(=O)N1Cc1ccco1 (configuration not stated) | ? | -1.0% | 20.6% | -11.6% | 12.6µM*
Cc1onc(-c2c(Cl)cccc2Cl)c1C(=O)Nc1ccc2c(c1)OCO2 | -2.3% | 3.16µM* | -6.6% | -20.4% | -5.0%
COC(=O)c1ccc(CSc2nc(C)nc3c2c(=O)n(C)c(=O)n3C)o1 | ? | 38.9% | . | 2µM* | 25.1µM*
CCCCCCCC#Cc1ccccc1C(NC(=O)OC)C(C(=O)OC)C(=O)OC (configuration not stated) | 12.1%[11.4 µM] | . | 13.2%[11.5 µM] | . | 23.7%[11.4 µM]
COc1ccc2nc(SCC(=O)N(C)C3CCCCC3)c(C#N)cc2c1 | ? | -9.2% | 44.8% | ? | 25.1µM*
COc1ccc(-c2nc(CSCC(=O)N3CCc4ccccc43)c(C)o2)cc1OC | 5.4%[11.4 µM] | 25.4% | 19.1% | -1.2% | 10.3%
O[C@H]([C@H](O)[C@@H](O)c1nc2ccccc2[nH]1)[C@@H](O)c1nc2ccccc2[nH]1 | -1.9%[11.4 µM] | 5.9%[11.4 µM] | 2.8%[11.5 µM] | 1.4%[7.6 µM] | -2.4%[11.4 µM]
O=C(NC1CCCCC1)C(c1ccco1)N(Cc1cccnc1)C(=O)C1COc2ccccc2O1 (configuration not stated) | ? | 0.4% | -14.7% | -8.5% | 15.8µM*
CCN1CCCC1CNC(=O)c1ccc(Cc2nc3ccccc3[nH]2)cc1 (configuration not stated) | -2.0% | . | . | . | -6.4%
CCNc1ncc2nc(CCc3ccccc3)c(=O)n(-c3ccccc3)c2n1 | . | 374.5% | -19.1% | 12.6µM* | -1.9%
NCCc1nnc(SCc2c(F)cccc2Cl)o1 | 7.9% | -9.1% | -11.6% | ? | 14.7%
CCNc1ncc2nc(CCc3ccccc3)c(=O)n(CCOC)c2n1 | 13.5% | 92.1% | -28.1% | ? | 29.5%
COc1cccc(-c2nc(CS(=O)(=O)CC(=O)Nc3cccc(C)c3C)c(C)o2)c1 | ? | i | -6.3% | ? | 25.1µM*
CC(C)=CCC1(CC=C(C)C)C(=O)C(C(=O)c2ccccc2)=C2OC(C)(C)CCC2(CC=C(C)C)C1=O (configuration not stated) | 5.4%[11.4 µM] | . | 10.0%[11.5 µM] | . | 15.7%[11.4 µM]
COc1cc2nc3c(c([Si](C)(C)C(C)(C)C)c2cc1OC)Cn1c-3cccc1=O | 22.1% | -15.3% | -17.0% | 15.8µM* | 19.8%
Cc1noc(C)c1C(=O)Nc1nc(C23CC4CC(CC(C4)C2)C3)cs1 | 12.6% | -9.3% | 20µM* | ? | 3.9%
O=c1cc(Nc2ccc3c(c2)OCO3)[nH]c(=O)n1-c1ccc(Br)cc1 | 0.5% | 15.8µM* | -12.1% | 3.5% | -8.6%
COCCN(CCOC)c1nc(C)nc2c1nc(-c1ccccc1)n2CCN(C)C | ? | 5.7% | -16.2% | ? | ?
